For this assay, the target named is PUM1 PUF domain R4-SMV (Homo sapiens, UniProt Q14671 828-1176, N971S;H972M;Q975V). Description: yeast three-hybrid, YBZ-1, SC-Leu-His + 0.5 mM 3-AT, 4 days. To be noted: tags: N-Gal4 AD-HA kept; label: inside an RPR1-promoter hybrid RNA with tandem MS2 sites; ssRNA. The method in brief:
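Pumilio-1 PUF domain libraries, randomized at the three base-contacting residues of each repeat, were co-expressed with matching RNA elements from a centromeric plasmid in strain YBZ-1, which carries a LexA–MS2 coat fusion and a HIS3 reporter. Transformants grew for four days on SC-Leu (input) or on SC-Leu-His + 0.5 mM 3-AT (selection), and the repeat regions were PCR-amplified and Illumina-sequenced. The interaction score is the log change in variant frequency from input to selection. That logarithm is base 2, with a pseudocount of 1 where a variant was absent.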
Sequence of PUM1 PUF domain R4-SMV (Q14671 828-1176 N971S/H972M/Q975V): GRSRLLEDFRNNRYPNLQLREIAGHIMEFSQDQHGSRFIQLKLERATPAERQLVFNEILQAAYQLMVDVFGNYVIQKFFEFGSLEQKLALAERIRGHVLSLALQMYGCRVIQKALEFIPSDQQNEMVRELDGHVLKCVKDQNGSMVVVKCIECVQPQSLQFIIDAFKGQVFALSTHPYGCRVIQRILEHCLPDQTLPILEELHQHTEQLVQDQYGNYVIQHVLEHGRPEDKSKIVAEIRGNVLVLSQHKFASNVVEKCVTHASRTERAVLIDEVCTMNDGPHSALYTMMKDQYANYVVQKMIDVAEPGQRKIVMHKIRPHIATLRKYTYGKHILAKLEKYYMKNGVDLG
In the case of “GGCUAGAACUAGUGGAUCCCCCGGCGCCCGGCGGCUCGAGCCCGGGUAAGUGUACAUAGUCUGCAUGCCGCCGGGCGCCAUGCCUGCAGGUCGACUCUAGAAAACAUG”, the binding signal is 0.58 log2 enrichment (interaction score).

For the sequence “GGCUAGAACUAGUGGAUCCCCCGGCGCCCGGCGGCUCGAGCCCGGGUAAGUGUAAAUAGUCUGCAUGCCGCCGGGCGCCAUGCCUGCAGGUCGACUCUAGAAAACAUG”, the binding signal is 3.8 log2 enrichment (interaction score).

Turning to “GGCUAGAACUAGUGGAUCCCCCGGCGCCCGGCGGCUCGAGCCCGGGUAAGUGUAUAUAGUCUGCAUGCCGCCGGGCGCCAUGCCUGCAGGUCGACUCUAGAAAACAUG”, the binding signal is 2.15 log2 enrichment (interaction score).

(Values after PMC8384837, “Expanding the binding specificity for RNA recognition by a PUF domain”.)
